Data taken from PubChem BioAssay AID651780 (The Scripps Research Institute Molecular Screening Center, 2012).
Screen size: about 2,400 compounds; about 1,800 (75%) were called active. So high a share suggests a set chosen from earlier hits. A selection follows. A number with no mark means an inactive call. Rule as the data show it: active = inhibition above about 22%; inactive = the rest.

Test: nonselective antagonists in TAAR1 counter-screen cells, counter-screen for hTAAR1 antagonist project, cell-based, fluorescence, calcium (AID 651780);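 also: CHO-Ga16 host cells stimulated with ATP at an EC80 level; 0% = agonist EC80 plus vehicle and 100% = vehicle without agonist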
Conditions: counterscreen cell line, antagonist mode, at 3 µM, hits give high values

Compound | inhibition
Nc1nonc1-n1nnc(C(=O)N/N=C/c2c[nH]c3ccccc23)c1-c1ccccc1 | 29.3% (active)
CC(=O)Nc1ccc(NC(=O)COC(=O)C2CCC(C(C)(C)C)CC2)cc1 (centres undefined) | 24.5% (active)
CC(C)(C)OC(=O)NCCCCCNC(=O)c1nc[nH]c1C(=O)NCc1ccccc1 | 22% (active)
CSc1nc(-c2ccccc2)nc(C(Cl)Cl)n1 | -4.34%
COc1ccc(C(=O)Oc2ccc(-c3nnco3)cc2)cc1S(=O)(=O)N1CCOCC1 | 25.1% (active)
COc1ccc(OC)c2[nH]c(=O)c(CCNC(=O)C(=O)c3c[nH]c4ccccc34)cc12 | 26.8% (active)
CC(C)Oc1cc(F)ccc1-c1cc(C(=O)Nc2ccc(F)cc2)[nH]n1 | 26.3% (active)
COc1ccc(-c2cc(C(=O)N(C)CC(=O)Nc3ccccc3Cl)c3ccccc3n2)cc1OC | 27.4% (active)
O=S1(=O)c2c(cccc2N2CCCCC2)O[C@H](COCc2ccccc2)CN1C1CC1 | 32.5% (active)
O=C(NCc1ccc2c(c1)OCO2)c1c(-c2ccsc2)sc2ccccc12 | 21.1%
COC(=O)[C@@]1(Sc2ccc(C)cc2)CC(=O)N(c2cccc(SC)c2)[C@@H]1c1ccccc1 | 21.8% (active)
Cn1c2ccccc2c(=O)c2c(=O)n(Cc3ccco3)c(COc3ccccc3)nc21 | 21.8% (active)
COc1cc2ccccc2cc1C(=O)Nc1ccc(NC(=O)c2cccs2)cc1 | 27.7% (active)
N#Cc1cccc(NC(=O)COC(=O)c2ccccc2C(=O)c2ccc(Cl)c([N+](=O)[O-])c2)c1 | 36.1% (active)
COc1ccc(NC(=O)c2cc(-c3ccc(C)o3)nc3ccccc23)cc1 | 36.1% (active)
COc1ccc(C(=O)Nc2ccccc2C(=O)N/N=C/c2ccc(O)c(OC)c2)cc1 | 38.3% (active)
Cc1cc(C(C)(C)C)oc1C(=O)N(CC(=O)NC1CCCC1)Cc1ccc(Cl)cc1 | 36% (active)
CSc1ncnc2c1ncn2CC(=O)C1CCC2C3CCC4=CC(=O)CCC4(C)C3CCC12C (centres undefined) | 49.7% (active)
CC(=O)c1ccccc1OCc1ccc(C(=O)c2ccccc2)cc1 | 27% (active)
CCOc1ccc(NC(=O)N2CC=C(n3c(=O)[nH]c4ccccc43)CC2)cc1 | 19.3%
CCOc1cc(/C=N/NC(=O)c2cc(-c3ccccc3)nc3ccccc23)ccc1O | 19%
COc1ccc(S(=O)(=O)N(CC(=O)NCc2ccco2)c2ccc(F)cc2)cc1 | 19.3%
CCCCNc1c(-c2cccc(Sc3ccc(OC)cc3)c2)nc2ccccn12 | 42.4% (active)
COc1ccc(C2=NOC(Cn3nc(C(=O)NCc4ccc5c(c4)OCO5)cc3-c3ccccc3)C2)cc1 (centres undefined) | 34.1% (active)
Cc1ccc(NC(=O)c2ccc(CSc3ncnc4nc[nH]c34)cc2)c(C)c1 | 17.2%
COc1ccc(S(=O)(=O)N2CCCC(C(=O)Nc3ccc(NC(=O)c4ccccn4)cc3)C2)cc1 (centres undefined) | 29.2% (active)
O=C(Nc1ccccc1-c1nnn(CC(=O)N2CCN(c3ccccc3)CC2)n1)c1cccs1 | 36.9% (active)
COc1ccc(-c2nn(-c3ccccc3)cc2C(=O)Nc2nccs2)cc1OC | 24.8% (active)
CCOC(=O)C1=C(NC(=S)NC(=O)c2ccccc2)c2ccccc2CC1(C)C | 24.8% (active)
